From ChEMBL document CHEMBL1157539, “Thousands of chemical starting points for antimalarial lead identification” (Nature, 2010)

Columns and labels:
Format in all cases: functional
Plasmodium falciparum [1] = test: GSK_TCMDC: Inhibition of Plasmodium falciparum 3D7 in whole red blood cells, using parasite LDH activity as an index of growth. Test compounds present at 2uM
Plasmodium falciparum [2] = test: GSK_TCMDC: Inhibition of Plasmodium falciparum Dd2 in whole red blood cells, using parasite LDH activity as an index of growth. Test compounds present at 2uM
HepG2 = test: GSK_TCMDC: Percent inhibition of human HepG2 cell line. Test compounds present at 10uM.

SMILES	Inhibition (Plasmodium falciparum [1]) [%]	Inhibition (Plasmodium falciparum [2]) [%]	Inhibition (HepG2) [%]
COc1ccc2nccc([C@@H](O)CN3CCC(NCc4nc5ccc(F)cc5[nH]4)CC3)c2c1.O=C(O)C(=O)O	100	4	20
CCCCN(CCCC)C(=N)c1cccc2c1CCCC2.Cl	95	9	11
CCN1CCN(Cc2c(O)ccc3c(=O)c(Oc4cc(C)cc(C)c4)c(C(F)(F)F)oc23)CC1	96	90	6
O=C(O)/C=C\C(=O)O.c1cc(CN2CCCCC2)cc(OCCCNc2ccnc3ccccc23)c1	100	99	48
CN(C)c1ccc(/N=C2/N/C(=N/c3ccc(N(C)C)cc3)c3ccccc32)cc1	93	20	23
CC(C)(C)c1ccc(NC(=O)c2cccc(CN3CCN(Cc4cccc(O)c4)CC3)c2)cc1.O=C(O)C(F)(F)F	92	3	28
CCCC(CC)n1ccc2c3c(N)nc(N)nc3ccc21.CS(=O)(=O)O (stereo not given)	94	97	67
C=C[C@]1(C)C[C@@H](OC(=O)CNC[C@@H](O)CN2C[C@H](c3ccnc4ccc(OC)nc34)OC2=O)[C@@]2(C)[C@@H]3C(=O)CC[C@@]3(CC[C@@H]2C)[C@@H](C)[C@@H]1O	89	82	0
O=C(N/C=N/c1cc([N+](=O)[O-])c(-c2cccnc2)n1-c1ccc(O)cc1)c1ccccc1	100	62	17
C[C@H](Cc1ccc(OCCCOc2ccc(C[C@@H](C)NC[C@H](O)c3cccc(Cl)c3)cc2)cc1)NC[C@H](O)c1cccc(Cl)c1.Cl	99	92	99
CC(C)C[C@@H](/C=N/N1CCOC1=O)NC(=O)[C@H](CC(C)C)NC(=O)c1ccc(OCCN2CCOCC2)cc1	92	87	5
N#Cc1cccc(C(=O)Nc2cccc(-c3cccc(CN4CCNCC4)c3)c2)c1.O=C(O)C(F)(F)F	89	10	37
CCN(CC)CCN(Cc1ccc(-c2ccc(C(F)(F)F)cc2)cc1)C(=O)Cn1c(CCc2ccc(F)cc2)nc(=O)c2ccccc21.O=C(O)C(O)C(O)C(=O)O	97	58	42
Cl.O=C(Nc1cccc(Cl)c1Cl)N1CCc2cc3nccc(N4CCN5CCC[C@H]5C4)c3cc21	98	100	9
COc1ccc(O)c(C(=O)NCCc2ccc(OC)c(-c3ccc(C(C)(C)C)cc3)c2)c1	88	91	11
COc1ccc(F)cc1-c1ccccc1CNC(=O)CN(C)S(=O)(=O)c1cc(C)cc(Cl)c1C	92	73	0
CCOC(=O)c1ccc(COc2ccc(C)nc2)cc1	100	0	14
CSc1c(CNCCCNc2cc(=O)c3ccccc3[nH]2)[nH]c2ccccc12	87	21	0
COc1ccc2[nH]ccc(=NN=Cc3ccccc3Cl)c2c1	100	99	29
COc1ccccc1-n1c(-c2ccc3ccccc3c2)csc1=NC(=O)c1ccccc1	93	79	0

SMILES	Inhibition (Plasmodium falciparum [1]) [%]	Inhibition (Plasmodium falciparum [2]) [%]	Inhibition (HepG2) [%]
CN1CCC(c2cc3c(cc2Br)CCN3C(=O)Nc2ccc(-c3ccncc3)c(Cl)c2)CC1	91	0	26
Cc1cc(SC(C)(C)C)cc2c(Cl)c(C(N)=O)cnc12	98	98	83
Cc1noc(-c2ccc3c(c2)CCN(CCC2CCC(NC(=O)c4cc5ccccc5[nH]4)CC2)CC3)n1.Cl (stereo not given)	99	41	21
O=C(O)c1cc(C(F)(F)F)co1	96	19	0
CN(Cc1ccc(-c2ccc(C(F)(F)F)cc2)cc1)C(=O)Cn1c(CCc2cccc(F)c2F)nc(=O)c2ccc(N3CCN(CCN4CCCCC4)CC3)nc21.O=C(O)C(O)C(O)C(=O)O	100	100	100
Cc1nc2ccc(-c3ccc(OC(F)(F)F)cc3)cc2c(O)c1C#N	98	97	0
CO/C(=C\C=C\c1cc2cc(Cl)c(Cl)cc2[nH]1)C(=O)NC1CCN(CCCc2ccccc2)CC1	93	75	59
O=C(Nc1ccc(O)c(-c2nc3ccccc3[nH]2)c1)c1ccc([N+](=O)[O-])cc1	97	45	0
CN1CCN(c2ccnc3ccc(NC(=O)Cc4ccc(-c5ccncc5)c5ccccc45)cc23)CC1	100	100	32
O=C(Nc1ccc2c(c1)CCN2C1CCN(Cc2cc(F)cc(F)c2F)C1)c1ccco1 (stereo not given)	96	95	0
COc1ccc(-c2cccc(NC(=O)c3cccc(Cl)c3)c2)cc1CN(C)CCN(C)C.O=C(O)C(F)(F)F	100	73	32
Cc1cccc2nc(-c3ccc(-c4cccc(NC(=O)CCc5c[nH]cn5)c4)cc3)[nH]c12	100	14	13
NC1=NC(c2ccccc2)(c2ccccn2)C(=O)N1CCCc1ccccc1.O=C(O)C(F)(F)F (stereo not given)	85	64	0
COc1ccc2nc3cc(Cl)ccc3c(NCc3ccccc3)c2c1.Cl	100	50	8
O=C(Nc1ccc(Cn2ncc(N3CCCNCC3)c(Cl)c2=O)cc1)Nc1ccc(F)cc1[N+](=O)[O-]	90	0	11
COc1ccc2nccc([C@@H](O)CN3CCC(NCc4cnc5snnc5c4)C(F)C3)c2c1.Cl (stereo not given in full)	83	88	13
COc1ccc(Nc2nccc(N3CCC(NC(=O)c4cccc(NC(C)=O)c4)C3)n2)cc1 (stereo not given)	92	84	0
COc1cc(C(=O)N2N=C(c3c(-c4ccccc4)c4cc(Br)ccc4[nH]c3=O)CC2c2cccc([N+](=O)[O-])c2)cc(OC)c1OC (stereo not given)	93	95	1
CC(=O)N[C@H](C(=O)Nc1cccc(-c2ccc(-c3nc4cccc(C)c4[nH]3)s2)c1)C(C)C	93	29	33
CN(C)CCCn1c(N)c(-c2nc3ccccc3[nH]2)c2nc(C#N)c(C#N)nc21	100	100	100

SMILES	Inhibition (Plasmodium falciparum [1]) [%]	Inhibition (Plasmodium falciparum [2]) [%]	Inhibition (HepG2) [%]
CCc1c(C)nc(-n2nc(C)cc2NC(=O)c2cccc3ccccc23)[nH]c1=O	98	89	39
COc1cccc(CNC[C@@H](O)[C@H](Cc2ccccc2)NC(=O)c2cc3c4c(c2)c(C(C)C)cn4CCS(=O)(=O)N3C)c1.O=CO	98	98	21
CC(C)(C)c1cc([N+](=O)[O-])cc(C(=O)Nc2ccccc2C(F)(F)F)c1O	96	99	74
CN(C)CCCNc1ncnc2c1[nH]c1ccc(Cl)cc12	99	3	2
COc1cc2c(cc1COc1ccccc1)CCN1Cc3cc(OC)c(OC)cc3CC21 (stereo not given)	99	84	0
Br.CC1(C)NC(N)=NC(=N)N1OCCSc1ccccc1	95	95	68
Cc1ccccc1N1CCN(c2ccc(C(=O)NC3CC3)cn2)CC1.O=C(O)C(F)(F)F	96	96	14
O=C(Nc1ccccc1F)NC1CCN(c2ccnc(Nc3ccc(F)cc3)n2)CC1	99	63	13
CSC1=NC(=Nc2c(C)cccc2C)C2(CCC(C(C)(C)C)CC2)N1c1ccc(O)cc1.I (stereo not given)	97	93	5
CCC(C)NS(=O)(=O)c1ccc2nc(Nc3ccc(C)cc3)n(C3CCCCC3)c2c1 (stereo not given)	97	97	0
CCN(CC)CCCNc1c2ccccc2nc2ccccc12.Cl	100	0	17
CC(C)CCNC(=O)C1Cc2c([nH]c3cc(Cl)ccc23)C2(CCN(CCc3ccccc3)CC2)N1 (stereo not given)	100	55	17
Oc1ccc(CN2CCC(N3CCN(CCc4ccccc4)CC3)C(O)C2)cc1Cl (stereo not given)	100	77	0
O=C(CC1NC(=O)c2ccccc21)Nc1ccc(-c2cccc(-c3nc4cc(C(F)(F)F)ccc4[nH]3)c2)cc1 (stereo not given)	95	36	69
Cc1cccc(C(=O)Nc2ccnc(N3CCC(N(C)Cc4cccc(C#N)c4)CC3)c2)c1.O=C(O)C(F)(F)F	100	52	5
COc1cc(Nc2nccc(N3CCC(NC(=O)c4cc5ccccc5s4)C3)n2)cc(OC)c1OC (stereo not given)	96	50	2
COc1ccc(-c2cccc(NC(=O)c3cccc(C#N)c3)c2)cc1CN1CCC(O)CC1.O=C(O)C(F)(F)F	97	13	30
COc1ccc(C(=O)N2CCN(c3ccc([N+](=O)[O-])c(NC4CC4)c3)CC2)cc1Br	99	68	6
NC(=O)c1ccc(C(=O)Nc2cccc(-c3csc(-c4nc5ccccc5[nH]4)c3)c2)cc1	100	35	14
CN(C)CCNCc1cccc(-c2ccc3c(Nc4ccc(F)cc4Cl)ccnc3c2)c1	100	98	17
